Reference: the supplement of paper PMC9135407
Values joined by “and” are separate entries in the source; they are usually repeats but may differ in a detail not shown here. Equal entries are not always repeated. Structures can show the parent of a compound that is named as a salt. The campaign covered roughly 5,800 compounds. About 620 (11%) showed activity. Many of the other results were omitted from the sample, so actives are more common in it than they were. A number with no mark means an inactive call.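 Rule for the calls: active = score above a cut-off or among the top three wells of a plate; in these data no inactive exceeds 0.85.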

Test system: primary human hepatic stellate cells (donor 1)
Test: scaled lipid accumulation score (0 = DMSO-like, 1 = nortriptyline-like); higher = stronger HSC inactivation (lipid re-accumulation), active = hit call of the paper
Settings: 48 h
[1] = library stock concentration: 10 mM
[2] = library stock concentration: 3.33 mM
[3] = library stock concentration: 5.2 mM
[4] = library stock concentration: 1 mM
[5] = library stock concentration: 6.4 mM

COc1cc2nc(N(C)CCCNC(=O)C3CCCO3)nc(N)c2cc1OC (stereo not drawn)
scaled lipid accumulation score [1]: ≤ 0

COc1cc2nc(N3CCN(C(=O)c4ccco4)CC3)nc(N)c2cc1OC [Prazocin]
scaled lipid accumulation score (library stock concentration: 13 mM): 1.03 (active)

COc1cc2nc(N(C)CCCNC(=O)C3CCCO3)nc(N)c2cc1OC (stereo not drawn) [Alfluzocin]
scaled lipid accumulation score [1]: 0.025

COc1cc2nc(N3CCN(C(=O)c4ccco4)CC3)nc(N)c2cc1OC.Cl [Prazosin hydrochloride]
scaled lipid accumulation score [1]: 1.35 (active)

COc1cc2nc(N(C)CCCNC(=O)C3CCCO3)nc(N)c2cc1OC (stereo not drawn) [Alfuzosin hydrochloride]
scaled lipid accumulation score: ≤ 0 | scaled lipid accumulation score [1]: 0.274

COc1cc2nc(N3CCN(C(=O)c4ccco4)CC3)nc(N)c2cc1OC [Prazosin hydrochloride]
scaled lipid accumulation score: 0.676 | scaled lipid accumulation score (library stock concentration: 4.8 mM): 0.682 | scaled lipid accumulation score [1]: 0.361 and 0.672

COc1cc2nc(N(C)CCCNC(=O)C3CCCO3)nc(N)c2cc1OC (stereo not drawn) [Alfluzosin]
scaled lipid accumulation score (library stock concentration: 5.1 mM): ≤ 0

COc1cc2nc(N3CCN(C(=O)C4CCCO4)CC3)nc(N)c2cc1OC (stereo not drawn) [Terazosin]
scaled lipid accumulation score (library stock concentration: 9.6 mM): ≤ 0 | scaled lipid accumulation score [1]: 0.162

COc1cc2nc(N3CCN(C(=O)C4COc5ccccc5O4)CC3)nc(N)c2cc1OC (stereo not drawn) [Doxazosin]
scaled lipid accumulation score [1]: 0.539

COc1cc2nc(N3CCN(C(=O)C4COc5ccccc5O4)CC3)nc(N)c2cc1OC (stereo not drawn) [Doxazosin Mesylate]
scaled lipid accumulation score [2]: ≤ 0 | scaled lipid accumulation score [1]: 0.473

COc1cc2nc(N3CCN(C(=O)C4CCCO4)CC3)nc(N)c2cc1OC (stereo not drawn) [Terazosin HCl]
scaled lipid accumulation score [2]: ≤ 0 | scaled lipid accumulation score [3]: 0.009 | scaled lipid accumulation score [1]: ≤ 0

COc1cc2nc(N3CCN(C(=O)C4COc5ccccc5O4)CC3)nc(N)c2cc1OC (stereo not drawn) [Doxazosin mesylate]
scaled lipid accumulation score: ≤ 0 | scaled lipid accumulation score (library stock concentration: 4.4 mM): 0.151 | scaled lipid accumulation score [1]: 0.85

COc1cc2nc(N3CCN(C(=O)c4ccco4)CC3)nc(N)c2cc1OC [Prazosin HCl]
scaled lipid accumulation score [3]: 0.728

COc1cc2nc(N(C)CCCNC(=O)C3CCCO3)nc(N)c2cc1OC (stereo not drawn) [Alfuzosin HCl]
scaled lipid accumulation score [2]: ≤ 0 | scaled lipid accumulation score [1]: ≤ 0

COc1cc2nc(N3CCN(C(=O)c4ccco4)CC3)nc(N)c2cc1OC [Prazosin]
scaled lipid accumulation score [1]: 1 (active)

COc1cc2nc(N3CCN(C(=O)C4CCCO4)CC3)nc(N)c2cc1OC (stereo not drawn) [Terazosin hydrochloride]
scaled lipid accumulation score: ≤ 0 | scaled lipid accumulation score [1]: ≤ -0.006

O=C(O)CCC/C=C\C[C@H]1C(=O)C=C[C@@H]1/C=C/[C@@H](O)COc1ccccc1 [16-phenoxy tetranor Prostaglandin A2]
scaled lipid accumulation score [4]: ≤ 0

CCCCCCCCCCCCCCCC(=O)OC[C@H](COP(=O)([O-])OCC[N+](C)(C)C)OC(=O)CCCCCCCC(=O)O
scaled lipid accumulation score [4]: ≤ 0

CC(C)(C)[C@]1(O)CCN2C[C@H]3c4ccccc4CCc4cccc(c43)[C@@H]2C1 [(+)-Butaclamol hydrochloride]
scaled lipid accumulation score [1]: 0.672

CC(C)(C)[C@]1(O)CCN2C[C@H]3c4ccccc4CCc4cccc(c43)[C@@H]2C1
scaled lipid accumulation score [1]: 0.691

CCCCC[C@H](O)/C=C/C=C\CCCCCCCC(=O)O
scaled lipid accumulation score (library stock concentration: 100 uM): ≤ -0.021

CCCCCC(=O)/C=C/[C@@H]1[C@@H](C/C=C\CCCC(=O)O)[C@@H](O)C[C@H]1O [15-keto Prostaglandin F2.alpha.]
scaled lipid accumulation score [4]: ≤ 0

CC(=O)NNC(=O)N1Cc2ccccc2Oc2ccc(Cl)cc21
scaled lipid accumulation score [1]: ≤ 0 and ≤ -0.006

Clc1ccc2c(c1)C(N1CCNCC1)=Nc1ccccc1O2 [Amoxapine] [listing 1 of 4 here]
scaled lipid accumulation score [1]: 1.05 (active)

CCN(CC)CCCCN1c2ccccc2Oc2ccc(Cl)cc21 [Akt Inhibitor X]
scaled lipid accumulation score [2]: 0.225

Clc1ccc2c(c1)C(N1CCNCC1)=Nc1ccccc1O2 [Amoxapine] [listing 2 of 4 here]
scaled lipid accumulation score [5]: 0.886 (active)

Clc1ccc2c(c1)C(N1CCNCC1)=Nc1ccccc1O2 [Amoxapine] [listing 3 of 4 here]
scaled lipid accumulation score [5]: 0.598

CCN(CC)CCCCN1c2ccccc2Oc2ccc(Cl)cc21 [10-DEBC hydrochloride]
scaled lipid accumulation score [1]: 0.5

Clc1ccc2c(c1)C(N1CCNCC1)=Nc1ccccc1O2 [Amoxapine] [listing 4 of 4 here]
scaled lipid accumulation score: 0.863 (active)

Clc1ccc2c(c1)C(N1CCNCC1)=Nc1ccccc1O2
scaled lipid accumulation score [1]: 0.843

Nc1ncnc2c1ncn2[C@@H]1O[C@@H]2COP(=O)(O)O[C@H]2[C@H]1O [Adenosine 3',5'-cyclic monophosphate]
scaled lipid accumulation score [1]: 0.281

NC(C(=O)O)C(O)C(=O)O (racemic) [DL-threo-beta-hydroxyaspartic acid]
scaled lipid accumulation score [1]: ≤ -0.07
